# Test results taken from PubChem BioAssay (NCI).
# About 83,000 compounds went through this panel and 20% of them were active in at least one assay; those are over-represented in the sample as a whole.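 Note: values are percent growth. 100 is the growth of untreated cells, values between 100 and 0 indicate rising inhibition; between -100 and 0 indicates cell death.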 Unmarked numbers belong to inactive results. Activity calls are given as the source filed them. The calls were made as follows: active = growth percent below 10; inactive = the rest.
# How the values were obtained:
# Assay in all cases: NCI-60 one-dose screen, 48 h (100 = growth as untreated, 0 = no growth, -100 = all killed)
# Settings in all cases: 10 µM unless noted
# DU-145 prostate = test system: DU-145 prostate
# K-562 leukemia = test system: K-562 leukemia
# MALME-3M melanoma = test system: MALME-3M melanoma
# MDA-MB-231 breast = test system: MDA-MB-231 breast
# RXF 393 renal = test system: RXF 393 renal
# SF-268 CNS = test system: SF-268 CNS
# SF-295 CNS = test system: SF-295 CNS
# SF-539 CNS = test system: SF-539 CNS
# UACC-257 melanoma = test system: UACC-257 melanoma
# M14 melanoma = test system: M14 melanoma
SMILES,growth (DU-145 prostate),growth (K-562 leukemia),growth (MALME-3M melanoma),growth (MDA-MB-231 breast),growth (RXF 393 renal),growth (SF-268 CNS),growth (SF-295 CNS),growth (SF-539 CNS),growth (UACC-257 melanoma),growth (M14 melanoma)
CC1(c2cc3cc(Cl)ccc3oc2=O)NC(=O)c2c(/C=C/C(=O)OC3CC4CCC3(C)C4(C)C)cccc2N1 (centres undefined),71.2%,21.6%,84.6%,75.1%,52%,78.5%,46.1%,87.2%,57.2%,69.6%
CCC(C)(C)c1ccc(OCCCCN2CCN(c3ccncc3)CC2)cc1,60.8%,-1.88% (active),-85% (active),-30.9% (active),-7.66% (active),66.7%,-35.6% (active),-36% (active),37.5%,-56.6% (active)
COc1ccc(-c2ccnc(SCc3cc4cc(Cl)ccc4[nH]c3=O)n2)cc1,35.6%,79.1%,27.9%,26.9%,-10.7% (active),0.935% (active),26.5%,46.2%,72.1%,73.8%
Cc1ccc(C(=O)CSc2nc3ccc(C)cc3c(=O)n2-c2ccc(F)cc2)cc1,80.9%,92.7%,79.6%,21.3%,30.5%,45.5%,28%,40.2%,85.9%,79.7%
CCOC(=O)/C=C/c1cccc2c1C(=O)NC(C)(c1cc3cc(Cl)ccc3oc1=O)N2 (centres undefined),37.7%,19%,32.7%,32.1%,-1.81% (active),45.5%,19.3%,38.5%,44.3%,22.3%
C#C[C@]1(O)CC[C@H]2[C@@H]3CC=C4c5sc(-c6ccc(O)c(O)c6)nc5CC[C@]4(C)[C@H]3CC[C@@]21C,-49.4% (active),-51.3% (active),-84% (active),-77.8% (active),-90.2% (active),-76.7% (active),-94.2% (active),-93.2% (active),-81.7% (active),-87.7% (active)
N/C(=N\c1nc2ccccc2s1)NC(=O)Nc1ccccc1Br,-40.7% (active),11.5%,-12.5% (active),-50.3% (active),0.178% (active),1.62% (active),-31.4% (active),-75.6% (active),54.8%,2.92% (active)
COc1ccc(CCC2c3c(cc4c(c3OC)OCO4)CCN2C)cc1 (centres undefined),5.2% (active),3.01% (active),-98.4% (active),-80.8% (active),-35% (active),10.2%,-65.2% (active),-99.9% (active),-65.7% (active),–
O=C(CN1C(=O)/C(=C/c2ccccc2Cl)SC1=S)N1CCOCC1,78.1%,27%,76.3%,94.3%,77.4%,106%,107%,91.7%,94.3%,85.3%
O=C(Nc1ccccc1)N1CCN(c2cc(-c3cn(-c4ccccc4)nc3-c3cccc(O)c3)ccn2)CC1,95.3%,29.5%,84%,82.4%,90.8%,114%,54.8%,89.5%,97.4%,69.4%
COc1ccc(Cc2nn(CC(=O)N/N=C/c3ccc(F)cc3)c(=O)c3c(C)noc23)cc1,40%,70.1%,-0.917% (active),31.3%,-26% (active),46.7%,-19.3% (active),57.1%,54.3%,50.8%
Cc1cc(=O)oc2cc(OCCOc3ccc(/C=C/C(=O)Nc4ccccc4N)cc3)ccc12,35.9%,21.1%,48.6%,-16.1% (active),31%,27.9%,30.6%,18.9%,30.3%,54.2%
Cn1cc(-c2nc(N)nnc2-c2c[nH]c3ccc(F)cc23)c2cccnc21,49.9%,30.2%,64.5%,22%,60.5%,34%,15.8%,40.8%,61.9%,26.3%
Clc1ccc(-c2ccc(OCCCN3CCN(c4ccncc4)CC3)cc2)cc1,69.1%,-45.6% (active),84.2%,33.1%,15.3%,75.9%,40.6%,30%,90.2%,-54.6% (active)
CN(C)c1nc(NCCNS(=O)(=O)c2ccc(C(=O)/C=C/c3ccc(Cl)cc3)cc2)nc(Nc2ccc(F)cc2)n1,-23.1% (active),1.01% (active),-46.6% (active),-61.4% (active),-81.3% (active),3.35% (active),-26.6% (active),-98% (active),-4.45% (active),-65.8% (active)
COc1cc(NC(=O)c2cccc(C3CCc4c(cc(OC)c(OC)c4OC)O3)c2)cc(OC)c1OC (centres undefined),11.6%,15%,21%,28.3%,47.4%,73.1%,8.61% (active),-8.73% (active),33.7%,22.2%
O=c1oc2ccccc2cc1-c1csc(N2N=C(c3ccccc3)CC2c2ccc(N3CCOCC3)cc2)n1 (centres undefined),113%,107%,116%,90.3%,112%,127%,105%,100%,119%,103%
Cn1cc(-c2cc(N)n3nc(-c4c[nH]c5ccccc45)cc3n2)c2cc(Br)cnc21,5.95% (active),-23.9% (active),-83.9% (active),-83.4% (active),-76.3% (active),0.392% (active),-71.6% (active),-93.5% (active),-78.9% (active),-71% (active)
CC(/C=C1\SC(=S)N(CCCC(=O)NC(CC(C)C)C(=O)O)C1=O)=C\c1ccccc1 (centres undefined),98.7%,82.8%,104%,99.8%,96.2%,100%,97.4%,96%,104%,78.6%
CN(C)CCOc1ccc(C(=O)C2[C@H](c3ccc(Cl)cc3)[C@@H](c3ccccc3)NC23C(=O)Nc2ccc(Br)cc23)cc1 (some centres undefined),14.3%,-32.3% (active),-50.2% (active),-20.5% (active),-0.638% (active),41.8%,-53.4% (active),13%,53.8%,-71.5% (active)
Cn1cc(-c2nc(N)nnc2-c2c[nH]c3ccc(Br)cc23)c2cc(Br)cnc21,14.2%,0.943% (active),4.82% (active),11.4%,-8.55% (active),10.9%,11.4%,-9.44% (active),47.3%,0.895% (active)
COCOc1cc2oc(C(=O)N[C@@H](Cc3ccccc3)C(O)C(=O)NCc3ccccc3)c(C)c(=O)c2cc1OCOC (some centres undefined),52.8%,90.4%,22.3%,20.7%,-23.7% (active),65.8%,89%,24.7%,61.1%,82.9%
CCOC(=O)c1ccc(Nc2nc(NN)nc(-c3ccc(F)cc3)c2C#N)cc1,113%,32.2%,98.5%,76.7%,142%,109%,97.8%,104%,103%,98%
CCCSc1nc(NCCc2c[nH]c3ccccc23)c(C#N)c(-c2ccccc2)n1,75.3%,25.2%,100%,40.6%,55.2%,70.5%,72.6%,66.2%,100%,83.5%
CCN(CC)c1ccnc(CNCCSC(c2ccccc2)(c2ccccc2)c2ccc(OC)cc2)c1,-25.3% (active),-23.6% (active),-92.5% (active),-45.5% (active),-26% (active),4.54% (active),-93.7% (active),-95.8% (active),-45.3% (active),-74.7% (active)
COc1c(F)ccc(C(=O)Nc2ccc3nc(NC(=O)C4CCCN(S(=O)(=O)c5ccc(C#N)cc5)C4)sc3c2)c1F (centres undefined),95.7%,62.6%,97.5%,99.1%,46.7%,93.5%,90.1%,73.1%,87.1%,92.7%
CN1CCN(/C(=N\c2sc(-c3ccccc3)nc2-c2ccccc2)c2ccccc2)CC1,92.3%,17.8%,77.9%,77.9%,76.1%,91.5%,87.6%,76%,77.4%,76.8%
